Assay results: ChEMBL document CHEMBL1961873, “Compounds: GSK PKIS; Assays: Nanosyn kinase panel” (2012)

How the values were obtained:
[1] = biological target: Protein kinase C gamma type (Homo sapiens) (UniProt P05129); details: at 1 µM;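 further: each value is an averaged percent inhibition of the enzyme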
[2] = biological target: T1, Protein kinase C iota type (Homo sapiens) (UniProt P41743); details: at 0.1 µM
T1 sequence (whole entry): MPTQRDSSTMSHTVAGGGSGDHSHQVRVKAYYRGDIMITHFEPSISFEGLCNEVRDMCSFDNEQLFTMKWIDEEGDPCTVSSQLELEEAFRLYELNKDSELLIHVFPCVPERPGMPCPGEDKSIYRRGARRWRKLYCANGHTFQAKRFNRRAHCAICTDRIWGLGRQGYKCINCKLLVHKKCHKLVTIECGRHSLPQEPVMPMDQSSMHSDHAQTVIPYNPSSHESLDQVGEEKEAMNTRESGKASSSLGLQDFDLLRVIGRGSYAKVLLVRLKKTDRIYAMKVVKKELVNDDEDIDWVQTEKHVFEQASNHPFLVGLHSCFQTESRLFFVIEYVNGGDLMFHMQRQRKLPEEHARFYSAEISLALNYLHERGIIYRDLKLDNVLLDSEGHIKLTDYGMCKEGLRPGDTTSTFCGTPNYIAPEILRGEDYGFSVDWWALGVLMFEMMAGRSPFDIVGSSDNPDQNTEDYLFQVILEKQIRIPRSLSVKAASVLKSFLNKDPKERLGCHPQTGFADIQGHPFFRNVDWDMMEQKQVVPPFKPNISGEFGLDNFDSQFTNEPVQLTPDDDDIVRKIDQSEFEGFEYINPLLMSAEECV

[3] = biological target: T1, Protein kinase C iota type (Homo sapiens); details: at 1 µM
[4] = biological target: Protein kinase C theta type (Homo sapiens) (UniProt Q04759); details: at 0.1 µM
[5] = biological target: Protein kinase C theta type (Homo sapiens) (UniProt Q04759); details: at 1 µM
[6] = biological target: Protein kinase C beta type (Homo sapiens) (UniProt P05771); details: at 0.1 µM
[7] = biological target: Protein kinase C beta type (Homo sapiens) (UniProt P05771); details: at 1 µM
[8] = biological target: T2, Serine/threonine-protein kinase D1 (Homo sapiens) (UniProt Q15139); details: at 0.1 µM
T2 sequence (whole entry): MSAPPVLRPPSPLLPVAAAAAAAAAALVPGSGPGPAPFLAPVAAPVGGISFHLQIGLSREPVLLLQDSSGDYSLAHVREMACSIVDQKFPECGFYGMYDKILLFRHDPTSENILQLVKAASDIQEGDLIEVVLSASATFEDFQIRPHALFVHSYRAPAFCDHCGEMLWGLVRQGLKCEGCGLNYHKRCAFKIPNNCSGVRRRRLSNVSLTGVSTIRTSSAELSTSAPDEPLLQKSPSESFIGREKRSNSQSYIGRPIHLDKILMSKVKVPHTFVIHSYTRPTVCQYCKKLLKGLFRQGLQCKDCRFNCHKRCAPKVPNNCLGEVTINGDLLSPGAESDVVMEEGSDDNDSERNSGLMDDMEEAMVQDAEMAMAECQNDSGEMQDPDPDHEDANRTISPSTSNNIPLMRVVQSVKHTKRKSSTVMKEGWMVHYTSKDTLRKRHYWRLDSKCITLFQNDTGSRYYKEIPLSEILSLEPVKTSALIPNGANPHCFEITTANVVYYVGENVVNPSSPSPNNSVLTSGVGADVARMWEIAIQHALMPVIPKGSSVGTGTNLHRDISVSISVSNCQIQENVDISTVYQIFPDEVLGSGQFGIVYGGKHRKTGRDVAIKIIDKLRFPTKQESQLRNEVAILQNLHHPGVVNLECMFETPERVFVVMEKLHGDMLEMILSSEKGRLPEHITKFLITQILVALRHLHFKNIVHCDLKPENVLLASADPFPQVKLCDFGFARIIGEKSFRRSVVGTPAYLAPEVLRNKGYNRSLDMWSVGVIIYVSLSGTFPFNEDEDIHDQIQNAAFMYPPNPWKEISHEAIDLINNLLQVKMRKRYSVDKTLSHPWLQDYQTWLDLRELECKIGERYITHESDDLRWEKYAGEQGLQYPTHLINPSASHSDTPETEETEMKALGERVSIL

[9] = biological target: T2, Serine/threonine-protein kinase D1 (Homo sapiens); details: at 1 µM
[10] = biological target: T3, Serine/threonine-protein kinase D2 (Homo sapiens) (UniProt Q9BZL6); details: at 0.1 µM
T3 sequence (whole entry): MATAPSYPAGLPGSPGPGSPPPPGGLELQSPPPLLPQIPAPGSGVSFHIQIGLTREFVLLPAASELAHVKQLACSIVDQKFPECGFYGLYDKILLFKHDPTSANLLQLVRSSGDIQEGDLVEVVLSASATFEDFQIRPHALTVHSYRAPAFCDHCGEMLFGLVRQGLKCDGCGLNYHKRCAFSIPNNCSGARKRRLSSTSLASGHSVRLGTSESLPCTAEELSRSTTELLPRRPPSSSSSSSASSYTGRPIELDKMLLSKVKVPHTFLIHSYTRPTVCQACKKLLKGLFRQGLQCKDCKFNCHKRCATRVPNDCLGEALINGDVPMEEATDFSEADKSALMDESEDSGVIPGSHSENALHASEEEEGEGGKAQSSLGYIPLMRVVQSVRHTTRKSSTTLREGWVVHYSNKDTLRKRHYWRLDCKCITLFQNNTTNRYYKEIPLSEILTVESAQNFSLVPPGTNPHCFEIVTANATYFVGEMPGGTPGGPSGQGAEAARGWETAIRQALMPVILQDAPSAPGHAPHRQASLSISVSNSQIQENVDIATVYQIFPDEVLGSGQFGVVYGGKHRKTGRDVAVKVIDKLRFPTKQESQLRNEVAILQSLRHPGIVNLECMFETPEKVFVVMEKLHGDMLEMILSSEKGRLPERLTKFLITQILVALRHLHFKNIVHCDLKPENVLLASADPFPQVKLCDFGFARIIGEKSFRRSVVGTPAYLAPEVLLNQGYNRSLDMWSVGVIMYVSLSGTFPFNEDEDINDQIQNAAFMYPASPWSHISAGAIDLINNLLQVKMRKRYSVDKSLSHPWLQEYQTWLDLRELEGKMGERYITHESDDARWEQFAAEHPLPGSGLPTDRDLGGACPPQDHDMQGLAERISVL

[11] = biological target: T3, Serine/threonine-protein kinase D2 (Homo sapiens); details: at 1 µM
[12] = biological target: T4, Serine/threonine-protein kinase D3 (Homo sapiens) (UniProt O94806); details: at 0.1 µM
T4 sequence (whole entry): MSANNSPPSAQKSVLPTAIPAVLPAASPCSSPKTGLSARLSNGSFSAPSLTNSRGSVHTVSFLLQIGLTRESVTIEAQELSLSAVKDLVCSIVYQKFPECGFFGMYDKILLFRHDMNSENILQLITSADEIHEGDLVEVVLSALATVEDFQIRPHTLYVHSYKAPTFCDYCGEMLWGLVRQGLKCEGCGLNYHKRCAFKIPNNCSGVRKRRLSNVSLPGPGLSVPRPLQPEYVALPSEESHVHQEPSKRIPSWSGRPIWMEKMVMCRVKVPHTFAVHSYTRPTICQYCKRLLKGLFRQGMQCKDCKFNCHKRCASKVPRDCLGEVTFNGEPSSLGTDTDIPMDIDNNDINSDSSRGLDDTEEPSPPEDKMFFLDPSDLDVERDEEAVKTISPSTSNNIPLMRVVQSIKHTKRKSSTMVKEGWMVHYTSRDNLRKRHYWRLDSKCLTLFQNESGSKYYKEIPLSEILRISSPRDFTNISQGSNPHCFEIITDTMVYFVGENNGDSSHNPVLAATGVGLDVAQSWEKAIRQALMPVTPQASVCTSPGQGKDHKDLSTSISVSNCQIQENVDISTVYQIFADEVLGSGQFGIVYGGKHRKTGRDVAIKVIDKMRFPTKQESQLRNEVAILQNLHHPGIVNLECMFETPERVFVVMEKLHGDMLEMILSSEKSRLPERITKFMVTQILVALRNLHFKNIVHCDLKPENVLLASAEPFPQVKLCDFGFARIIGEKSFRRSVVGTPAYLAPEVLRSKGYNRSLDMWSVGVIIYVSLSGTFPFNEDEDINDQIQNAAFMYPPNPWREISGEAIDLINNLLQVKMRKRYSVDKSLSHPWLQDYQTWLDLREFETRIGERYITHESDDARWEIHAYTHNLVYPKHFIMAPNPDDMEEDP

[13] = biological target: T4, Serine/threonine-protein kinase D3 (Homo sapiens); details: at 1 µM
[14] = biological target: T5, cGMP-dependent protein kinase 1 (Homo sapiens) (UniProt Q13976); details: at 0.1 µM
T5 sequence (whole entry): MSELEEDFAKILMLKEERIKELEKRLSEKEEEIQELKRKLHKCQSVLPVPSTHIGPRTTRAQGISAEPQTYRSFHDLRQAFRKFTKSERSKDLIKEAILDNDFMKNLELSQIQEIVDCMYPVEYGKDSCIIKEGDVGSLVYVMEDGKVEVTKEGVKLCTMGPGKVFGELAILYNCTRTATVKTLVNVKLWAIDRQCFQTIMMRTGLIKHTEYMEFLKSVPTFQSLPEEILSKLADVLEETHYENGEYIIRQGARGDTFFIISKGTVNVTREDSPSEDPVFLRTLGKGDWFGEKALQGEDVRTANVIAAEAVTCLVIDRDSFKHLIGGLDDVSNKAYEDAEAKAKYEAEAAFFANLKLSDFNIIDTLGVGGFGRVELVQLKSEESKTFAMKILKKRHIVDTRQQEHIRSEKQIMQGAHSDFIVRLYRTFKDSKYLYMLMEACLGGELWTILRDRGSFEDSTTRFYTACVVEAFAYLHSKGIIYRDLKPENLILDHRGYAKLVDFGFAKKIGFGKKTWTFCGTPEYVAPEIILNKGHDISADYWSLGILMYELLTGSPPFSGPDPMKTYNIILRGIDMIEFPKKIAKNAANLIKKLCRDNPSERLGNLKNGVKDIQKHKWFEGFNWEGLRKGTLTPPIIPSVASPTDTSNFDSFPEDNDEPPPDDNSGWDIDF

[15] = biological target: T5, cGMP-dependent protein kinase 1 (Homo sapiens); details: at 1 µM
[16] = biological target: T6, cGMP-dependent protein kinase 2 (Homo sapiens) (UniProt Q13237); details: at 0.1 µM
T6 sequence (whole entry): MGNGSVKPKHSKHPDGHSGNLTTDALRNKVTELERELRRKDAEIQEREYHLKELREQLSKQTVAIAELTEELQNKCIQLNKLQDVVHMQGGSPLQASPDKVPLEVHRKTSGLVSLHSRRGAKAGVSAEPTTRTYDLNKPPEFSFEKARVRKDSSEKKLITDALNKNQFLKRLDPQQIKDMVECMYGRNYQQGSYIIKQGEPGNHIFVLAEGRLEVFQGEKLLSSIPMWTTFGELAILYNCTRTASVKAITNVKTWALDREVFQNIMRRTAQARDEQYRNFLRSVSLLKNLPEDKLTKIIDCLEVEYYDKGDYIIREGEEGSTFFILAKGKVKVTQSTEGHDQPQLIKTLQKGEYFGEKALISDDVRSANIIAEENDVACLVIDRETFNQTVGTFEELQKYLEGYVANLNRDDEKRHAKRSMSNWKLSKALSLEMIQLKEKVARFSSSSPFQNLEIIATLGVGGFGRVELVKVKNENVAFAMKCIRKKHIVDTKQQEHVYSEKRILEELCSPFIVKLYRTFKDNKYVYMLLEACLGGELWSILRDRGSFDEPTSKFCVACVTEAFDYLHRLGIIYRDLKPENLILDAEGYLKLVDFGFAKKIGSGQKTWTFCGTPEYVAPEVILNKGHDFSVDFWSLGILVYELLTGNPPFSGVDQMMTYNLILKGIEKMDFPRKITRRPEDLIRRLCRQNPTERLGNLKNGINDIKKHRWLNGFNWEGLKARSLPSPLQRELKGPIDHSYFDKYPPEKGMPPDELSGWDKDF

[17] = biological target: T6, cGMP-dependent protein kinase 2 (Homo sapiens); details: at 1 µM
[18] = biological target: T7, cAMP-dependent protein kinase catalytic subunit PRKX (Homo sapiens) (UniProt P51817); details: at 0.1 µM
T7 sequence (whole entry): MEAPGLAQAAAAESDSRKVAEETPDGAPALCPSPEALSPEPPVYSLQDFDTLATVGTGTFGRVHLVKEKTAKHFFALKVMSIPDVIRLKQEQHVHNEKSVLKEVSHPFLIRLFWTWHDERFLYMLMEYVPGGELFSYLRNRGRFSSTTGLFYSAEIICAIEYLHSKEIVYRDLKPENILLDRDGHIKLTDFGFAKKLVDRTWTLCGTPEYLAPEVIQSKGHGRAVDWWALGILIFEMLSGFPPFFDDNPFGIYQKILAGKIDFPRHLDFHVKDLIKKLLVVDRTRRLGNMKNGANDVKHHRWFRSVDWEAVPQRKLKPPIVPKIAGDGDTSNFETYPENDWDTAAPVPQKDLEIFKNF

[19] = biological target: T7, cAMP-dependent protein kinase catalytic subunit PRKX (Homo sapiens); details: at 1 µM
[20] = biological target: Rho-associated protein kinase 1 (Homo sapiens) (UniProt Q13464); details: at 0.1 µM;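 further: values are mean percent inhibition of ROCK1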
Sequence of Rho-associated protein kinase 1 (Homo sapiens) (Q13464 2-1354 limits assumed): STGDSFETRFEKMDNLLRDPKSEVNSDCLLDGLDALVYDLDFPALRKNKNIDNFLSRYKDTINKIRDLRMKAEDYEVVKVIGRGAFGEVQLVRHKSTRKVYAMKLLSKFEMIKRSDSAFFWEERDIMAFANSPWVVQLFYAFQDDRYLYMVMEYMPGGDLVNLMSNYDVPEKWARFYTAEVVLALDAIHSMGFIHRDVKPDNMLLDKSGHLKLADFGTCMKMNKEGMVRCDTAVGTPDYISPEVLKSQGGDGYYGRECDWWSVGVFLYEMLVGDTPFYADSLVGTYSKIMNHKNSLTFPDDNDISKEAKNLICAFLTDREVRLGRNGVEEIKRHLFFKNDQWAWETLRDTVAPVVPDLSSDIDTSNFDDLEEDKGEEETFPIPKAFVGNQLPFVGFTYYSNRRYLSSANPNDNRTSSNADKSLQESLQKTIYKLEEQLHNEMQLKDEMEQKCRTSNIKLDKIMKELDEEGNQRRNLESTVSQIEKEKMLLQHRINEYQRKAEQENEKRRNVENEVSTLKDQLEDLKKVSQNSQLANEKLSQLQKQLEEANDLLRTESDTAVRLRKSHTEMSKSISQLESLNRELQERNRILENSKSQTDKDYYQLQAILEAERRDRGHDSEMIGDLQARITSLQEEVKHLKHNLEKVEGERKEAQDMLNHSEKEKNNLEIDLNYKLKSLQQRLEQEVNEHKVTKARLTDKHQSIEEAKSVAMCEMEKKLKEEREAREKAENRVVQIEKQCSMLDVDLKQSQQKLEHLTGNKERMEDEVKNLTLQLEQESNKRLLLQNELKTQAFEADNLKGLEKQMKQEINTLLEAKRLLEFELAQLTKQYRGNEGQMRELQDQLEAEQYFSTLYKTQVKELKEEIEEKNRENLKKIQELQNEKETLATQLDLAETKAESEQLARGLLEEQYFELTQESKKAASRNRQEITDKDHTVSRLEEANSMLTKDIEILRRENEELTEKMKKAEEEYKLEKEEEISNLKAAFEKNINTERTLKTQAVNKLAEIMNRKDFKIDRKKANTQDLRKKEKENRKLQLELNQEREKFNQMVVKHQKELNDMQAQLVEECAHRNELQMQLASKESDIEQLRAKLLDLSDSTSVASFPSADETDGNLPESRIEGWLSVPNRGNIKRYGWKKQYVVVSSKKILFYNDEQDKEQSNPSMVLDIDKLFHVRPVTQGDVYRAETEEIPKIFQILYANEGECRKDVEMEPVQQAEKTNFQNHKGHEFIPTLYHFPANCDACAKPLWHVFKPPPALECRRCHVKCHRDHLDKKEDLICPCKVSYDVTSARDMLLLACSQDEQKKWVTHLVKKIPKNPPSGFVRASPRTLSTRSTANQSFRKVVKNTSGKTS

Sequence of Protein kinase C theta type (Homo sapiens) (Q04759 whole entry, looked up): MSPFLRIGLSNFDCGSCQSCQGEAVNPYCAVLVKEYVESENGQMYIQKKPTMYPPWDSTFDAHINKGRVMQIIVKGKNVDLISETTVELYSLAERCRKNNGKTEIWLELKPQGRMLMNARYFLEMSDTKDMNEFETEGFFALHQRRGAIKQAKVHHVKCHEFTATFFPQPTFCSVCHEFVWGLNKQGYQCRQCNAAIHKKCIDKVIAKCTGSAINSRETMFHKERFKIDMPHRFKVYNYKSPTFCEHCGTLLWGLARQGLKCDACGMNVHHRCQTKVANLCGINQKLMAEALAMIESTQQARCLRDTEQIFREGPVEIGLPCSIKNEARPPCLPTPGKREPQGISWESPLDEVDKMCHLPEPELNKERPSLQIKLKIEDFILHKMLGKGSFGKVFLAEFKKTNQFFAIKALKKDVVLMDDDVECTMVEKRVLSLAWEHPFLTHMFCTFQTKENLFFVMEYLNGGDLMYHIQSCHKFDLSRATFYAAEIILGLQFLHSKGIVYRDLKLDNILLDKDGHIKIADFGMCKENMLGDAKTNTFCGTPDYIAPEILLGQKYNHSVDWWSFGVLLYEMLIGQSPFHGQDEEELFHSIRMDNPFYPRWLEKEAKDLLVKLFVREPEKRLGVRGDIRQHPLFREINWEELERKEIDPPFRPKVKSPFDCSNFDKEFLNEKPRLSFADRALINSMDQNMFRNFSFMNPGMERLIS
Sequence of Protein kinase C beta type (Homo sapiens) (P05771 2-671 limits assumed): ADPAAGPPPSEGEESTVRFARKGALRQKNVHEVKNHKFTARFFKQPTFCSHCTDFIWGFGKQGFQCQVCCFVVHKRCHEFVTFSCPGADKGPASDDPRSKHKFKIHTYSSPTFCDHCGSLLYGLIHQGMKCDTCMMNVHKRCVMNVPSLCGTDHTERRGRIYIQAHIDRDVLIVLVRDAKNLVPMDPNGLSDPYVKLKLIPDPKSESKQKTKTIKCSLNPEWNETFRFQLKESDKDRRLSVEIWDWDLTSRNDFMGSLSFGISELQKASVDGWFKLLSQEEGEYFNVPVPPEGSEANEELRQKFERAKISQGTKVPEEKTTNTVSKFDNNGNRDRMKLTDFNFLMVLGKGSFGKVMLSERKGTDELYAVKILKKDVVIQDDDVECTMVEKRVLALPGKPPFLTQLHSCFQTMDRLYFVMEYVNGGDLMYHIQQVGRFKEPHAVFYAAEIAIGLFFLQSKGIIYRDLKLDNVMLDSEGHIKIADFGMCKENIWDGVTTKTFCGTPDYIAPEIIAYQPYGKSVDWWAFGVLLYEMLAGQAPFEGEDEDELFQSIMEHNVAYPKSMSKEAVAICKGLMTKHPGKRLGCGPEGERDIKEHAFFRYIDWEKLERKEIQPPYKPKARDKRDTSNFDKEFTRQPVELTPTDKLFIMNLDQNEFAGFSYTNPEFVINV

SMILES	inhibition [1]	inhibition [2]	inhibition [3]	inhibition [4]	inhibition [5]	inhibition [6]	inhibition [7]	inhibition [8]	inhibition [9]	inhibition [10]	inhibition [11]	inhibition [12]	inhibition [13]	inhibition [14]	inhibition [15]	inhibition [16]	inhibition [17]	inhibition [18]	inhibition [19]	inhibition [20]
O=C(NCC1CC1)c1ccc(-c2cccc(C(=O)NC3CC3)c2)cc1	-1.2%	2.21%	3.55%	1.24%	-0.68%	0.69%	-1.18%	1.97%	2.45%	2.36%	2.14%	2.87%	1.81%	3.32%	1.97%	1.23%	0.42%	0.49%	-0.06%	1.17%
c1ccc(-c2n[nH]cc2-c2ccnc(-c3ccc(OCCN4CCOCC4)cc3)c2)nc1	4%	3.68%	4.56%	0.5%	-0.12%	3.96%	3.92%	10.3%	66.3%	16.2%	80.7%	5.97%	57.5%	3.53%	4.78%	4.17%	3.32%	4.09%	2.55%	1.08%
